The values below come from publication PMC5540273 (PLoS ONE, 2017).

Several values for one entry are separate records, joined by “and”; a condition that tells them apart may be missing. Equal values may be shown once. Read-outs that look alike come from different tables or passages of the source.

For assay [1], the system named is SRPK3. To be noted: concentration: 1 μM, replicates: in singlicate, n = 1.
Assay [2] deals with STK16. The settings on record: concentration: 1 μM, replicates: in singlicate, n = 1.
In assay [3] the test system is STK33. The settings on record: concentration: 1 μM, replicates: in singlicate, n = 1.
The test system of assay [4] is STK35. To be noted: concentration: 1 μM, replicates: in singlicate, n = 1.
Assay [5] relates to STK36. To be noted: concentration: 1 μM, replicates: in singlicate, n = 1.
Assay [6] relates to STK39. To be noted: concentration: 1 μM, replicates: in singlicate, n = 1.
Assay [7] relates to SYK. The settings on record: concentration: 1 μM, replicates: in singlicate, n = 1.
The test system of assay [8] is SgK110. The settings on record: concentration: 1 μM, replicates: in singlicate, n = 1.
The subject of assay [9] is T1, TAK1.
T1 construct: gene MAP3K7
To be noted: concentration: 1 μM, replicates: in singlicate, n = 1.

The test system of assay [10] is TAOK1. To be noted: concentration: 1 μM, replicates: in singlicate, n = 1.
The subject of assay [11] is TAOK2. To be noted: concentration: 1 μM, replicates: in singlicate, n = 1.
The subject of assay [12] is TAOK3. The settings on record: concentration: 1 μM, replicates: in singlicate, n = 1.
Assay [13] relates to TBK1. To be noted: concentration: 1 μM, replicates: in singlicate, n = 1.
Assay [14] relates to TEC. The settings on record: concentration: 1 μM, replicates: in singlicate, n = 1.
Assay [15] relates to TESK1. To be noted: concentration: 1 μM, replicates: in singlicate, n = 1.
Assay [16] relates to TGFBR1. To be noted: n = 1.
Assay [17] deals with TGFBR2. The settings on record: concentration: 1 μM, replicates: in singlicate, n = 1.
The test system of assay [18] is TIE1. To be noted: concentration: 1 μM, replicates: in singlicate; n = 1.
For assay [19], the system named is T2, TIE2.
T2 construct: gene TEK
To be noted: concentration: 1 μM, replicates: in singlicate; n = 1.

Assay [20] deals with TLK1. To be noted: concentration: 1 μM, replicates: in singlicate, n = 1.
[21] abbreviates: concentration: 1 μM, replicates: in singlicate.
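Further: KINOMEscan kinase panel screen.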

As for `Cc1cccc(-c2nc(Nc3ccc4ncsc4c3)c3ccccc3n2)n1` [GW867588], the “%Inh” value in [1] stood at 9%; in assay [2], 12%; in assay [3], 57%; in assay [4], 2%; in assay [5] it was 7%; in assay [6] it was 4%. Further, the “%Inh” value in assay [7] is 18%; in assay [8], 5%; in assay [9], 15%; in assay [10], 23%; in assay [11], 0%; in [12], 6%. For the same molecule, the “%Inh” value in assay [13] was determined as 0%; in assay [14] it was 0%; in assay [15] it was 0%; in [16] (1 µM) it was 55%; in assay [17], 0%; in assay [18], 0%. In addition, the “%Inh” value in [19] and in assay [20] was 0% throughout.

In the case of `CN(C1=C(c2ccccc2)C(=O)NC1=O)c1ccccc1` [SB-334860], the “%Inh” value in [1] is 0%; in assay [2], 14%; in assay [3], 0%; in [4], 3%; in assay [5], 0%; in [6], 5%. The “%Inh” value amounted to 32% in assay [7]; 0% in [8]; 18% in assay [9]; 0% in assay [10]; 0% in [11]; 0% in assay [12]. In addition, the “%Inh” value in assay [13] worked out at 29%; in assay [14], 7%; in assay [15], 67%; in assay [16] (setting [21]) it was 26%; in [17], 0%; in assay [18], 0%. Also, the “%Inh” value was found to be 5% in assay [19] and 20% in [20].

As for `O=C(NCCNc1ccnc(Nc2ccc(F)cc2)n1)c1cc2ccccc2s1` [GSK1379874], the “%Inh” value in assay [1] came out at 0%; in assay [2], 5%; in assay [3], 0%; in assay [4], 0%; in assay [5] it was 0%; in assay [6], 0%. The “%Inh” value in [7] is listed as 36%; in assay [8] it was 0%; in assay [9] it was 0%; in assay [10], 0%; in assay [11], 0%; in [12] it was 0%. Further, the “%Inh” value amounted to 17% in [13]; 8% in assay [14]; 97.2% in [15]; 7% in [16] (setting [21]); 0% in assay [17]; 0% in assay [18]. Moreover, the “%Inh” value in [19] and in [20] was 0% in each case.

`Cc1nnc(-c2ccc(C)c(-c3ccc(C(=O)Nc4ccc(NS(C)(=O)=O)cc4)cc3)c2)o1` [GW702865]: the “%Inh” value in assay [1] is recorded as 3%; in assay [2] it was 0%; in [3], 0%; in assay [4], 0%; in assay [5], 24%; in assay [6], 14%. Moreover, the “%Inh” value in assay [7] is 33%; in assay [8] it was 4%; in assay [9], 4%; in [10], 0%; in assay [11] it was 0%; in assay [12], 0%. The “%Inh” value in assay [13] was determined as 10%; in assay [14] it was 0%; in assay [15] it was 11%; in assay [16] (setting [21]), 0%; in assay [17] it was 0%; in assay [18] it was 0%. Besides, the “%Inh” value in assay [19] and in assay [20] was 0% each time.

For `O=C(NCCCN1CCOCC1)c1cccc(Nc2nccc(Nc3ccc(Oc4ccccc4)cc3)n2)c1` [GW663929], the “%Inh” value in [1] is recorded as 0%; in assay [2] it was 64%; in assay [3], 10%; in [4], 34%; in assay [5] it was 33%; in [6] it was 23%. Moreover, the “%Inh” value in assay [7] amounted to 0%; in assay [8] it was 0%; in [9], 19%; in assay [10], 0%; in assay [11], 0%; in [12], 0%. Besides, the “%Inh” value is listed as 26% in assay [13]; 70% in assay [14]; 0% in assay [15]; 0% in assay [16] (setting [21]); 7% in [17]; 11% in assay [18]. In addition, the “%Inh” value in [19] worked out at 0%; in [20], 18%.

In the case of `c1ccc(-c2cc(-c3c[nH]nc3-c3ccccn3)ccn2)cc1` [GW576604], the “%Inh” value in assay [1] worked out at 0%; in assay [2] it was 0%; in [3], 8%; in assay [4], 0%; in assay [5], 0%; in assay [6] it was 2%. The “%Inh” value came out at 6% in assay [7]; 0% in assay [8]; 16% in assay [9]; 0% in [10]; 0% in [11]; 0% in assay [12]. The “%Inh” value in assay [13] came to 5%; in assay [14], 0%; in assay [15], 9%; in assay [16] (1 µM) it was 75%; in [17] it was 62%; in assay [18] it was 0%. Also, the entries for the “%Inh” value in [19] and in assay [20] were 0% and 1%, respectively.

On to `O=C(NCCNc1ccnc(Nc2ccc(F)cc2)n1)Nc1ccccc1F` [GSK1379880], for which the “%Inh” value in assay [1] came out at 2%; in [2], 4%; in [3], 0%; in [4] it was 0%; in assay [5], 48%; in [6], 3%. The “%Inh” value in [7] was 26%; in assay [8], 55%; in assay [9], 0%; in assay [10], 0%; in assay [11], 0%; in assay [12] it was 0%. Also, the “%Inh” value in assay [13] was determined as 6%; in assay [14], 14%; in assay [15] it was 0%; in [16] (setting [21]), 0%; in assay [17], 0%; in [18], 0%. Moreover, the “%Inh” value stood at 0% in assay [19] and 2% in assay [20].

As for `O=c1cc(N2CCOCC2)nc2n(Cc3cccc(Cl)c3Cl)c(C3CC3)nn12` [GSK2358994], the “%Inh” value is 0% in assay [1]; 10% in assay [2]; 0% in assay [3]; 0% in assay [4]; 3% in assay [5]; 0% in [6]. In addition, the “%Inh” value in [7], in assay [8], in assay [9], in [10], in assay [11] and in assay [12] was 0% each time. Further, the “%Inh” value in assay [13] is given as 26%; in assay [14] it was 13%; in assay [15], 14%; in assay [16] (setting [21]), 0%; in assay [17], 10%; in assay [18], 0%. Further, the “%Inh” value is listed as 0% in assay [19] and 25% in assay [20].

For the molecule `COc1cc2ncn(-c3cc(OCc4sccc4Cl)c(C(N)=O)s3)c2cc1OC` [GSK448459], the “%Inh” value came out at 3% in assay [1]; 21% in [2]; 0% in assay [3]; 0% in assay [4]; 0% in assay [5]; 0% in assay [6]. The “%Inh” value in [7] was 23%; in assay [8], 0%; in assay [9], 0%; in assay [10] it was 0%; in assay [11] it was 0%; in assay [12] it was 0%. In addition, the “%Inh” value in assay [13] was 15%; in assay [14], 5%; in assay [15], 0%; in assay [16] (setting [21]) it was 11%; in [17], 0%; in [18], 36%. The “%Inh” value in assay [19] and in [20] was 0% in each case.

`Fc1ccc(-c2nn3c(OCC(F)(F)F)cccc3c2-c2ccncc2)cc1` [GW514784]: the “%Inh” value in [1] amounted to 0%; in [2], 3%; in [3], 0%; in assay [4], 0%; in assay [5], 0%; in assay [6], 3%. In addition, the “%Inh” value in assay [7] is reported as 1%; in assay [8], 0%; in assay [9] it was 6%; in [10], 0%; in assay [11] it was 0%; in assay [12], 0%. Moreover, the “%Inh” value in assay [13] was 0%; in [14] it was 0%; in assay [15], 13%; in assay [16] (setting [21]), 39%; in assay [17], 55%; in [18] it was 0%. Also, the “%Inh” value in [19] and in [20] was 0% in each case.

Take `CC(C)(C)n1cnc2c(N)ncnc21` [SKF-97359]: the “%Inh” value in assay [1], in assay [2], in assay [3], in [4], in assay [5] and in assay [6] was 0% throughout. The “%Inh” value in [7] is listed as 0%; in assay [8] it was 85%; in assay [9], 22%; in [10], 0%; in [11], 0%; in assay [12], 0%. For the same molecule, the “%Inh” value turned out to be 19% in [13]; 0% in [14]; 0% in assay [15]; 30% in [16] (setting [21]); 0% in assay [17]; 0% in assay [18]. Besides, the “%Inh” value in [19] came out at 17%; in [20], 67%.

On to `Cl.Cl.Cl.Fc1ccc(-c2ncn(C3CCNCC3)c2-c2ccnc(Nc3ccccc3)n2)cc1` [SB-238039], for which the “%Inh” value in [1] (1 µM) is 11% and 26%; in [2] (1 µM) it was 5% and 0%; in assay [3] (1 µM), 0% and 12%; in [4] (1 µM), 2% and 0%; in assay [5] (1 µM) it was 97.9% and 93%; in assay [6] (1 µM), 18% and 0%. The “%Inh” value in [7] (1 µM) was 8% and 3%; in [8] (1 µM), 35% and 0%; in [9] (1 µM), 24% and 46%; in [10] (1 µM), 88% and 57%; in [11] (1 µM), 78% and 0%; in assay [12] (1 µM), 91.5% and 57%. Besides, the “%Inh” value was 36% and 0% in assay [13] (1 µM); 12% and 0% in assay [14] (1 µM); 8% and 0% in [15] (1 µM); 61% and 29% in assay [16] (concentration: 1 μM, replicates: in singlicate, 1 µM); 16% and 12% in assay [17] (1 µM); 0% in [18]. The “%Inh” value is 0% in assay [19]; 4% and 19% in assay [20] (1 µM).
